This is a sample that favours compounds with a hit; in the whole collection about 12% have one here.
USP30 block – inhibitors of human USP30 deubiquitinase; purified USP30, Ub-rhodamine cleavage fluorescence; inhibition, % at 25 µM; Ubiquitin carboxyl-terminal hydrolase 30 (Homo sapiens), Q70CQ3; 47,000 tested, 5.3% active
USP28 block – inhibitors of human USP28 deubiquitinase; Ubiquitin carboxyl-terminal hydrolase 28 (Homo sapiens), Q96RU2; inhibition, % at 25 µM; purified USP28, Ub-rhodamine cleavage fluorescence, 30 min; 47,000 tested, 3% active
Target sequence (Q96RU2 whole entry, looked up): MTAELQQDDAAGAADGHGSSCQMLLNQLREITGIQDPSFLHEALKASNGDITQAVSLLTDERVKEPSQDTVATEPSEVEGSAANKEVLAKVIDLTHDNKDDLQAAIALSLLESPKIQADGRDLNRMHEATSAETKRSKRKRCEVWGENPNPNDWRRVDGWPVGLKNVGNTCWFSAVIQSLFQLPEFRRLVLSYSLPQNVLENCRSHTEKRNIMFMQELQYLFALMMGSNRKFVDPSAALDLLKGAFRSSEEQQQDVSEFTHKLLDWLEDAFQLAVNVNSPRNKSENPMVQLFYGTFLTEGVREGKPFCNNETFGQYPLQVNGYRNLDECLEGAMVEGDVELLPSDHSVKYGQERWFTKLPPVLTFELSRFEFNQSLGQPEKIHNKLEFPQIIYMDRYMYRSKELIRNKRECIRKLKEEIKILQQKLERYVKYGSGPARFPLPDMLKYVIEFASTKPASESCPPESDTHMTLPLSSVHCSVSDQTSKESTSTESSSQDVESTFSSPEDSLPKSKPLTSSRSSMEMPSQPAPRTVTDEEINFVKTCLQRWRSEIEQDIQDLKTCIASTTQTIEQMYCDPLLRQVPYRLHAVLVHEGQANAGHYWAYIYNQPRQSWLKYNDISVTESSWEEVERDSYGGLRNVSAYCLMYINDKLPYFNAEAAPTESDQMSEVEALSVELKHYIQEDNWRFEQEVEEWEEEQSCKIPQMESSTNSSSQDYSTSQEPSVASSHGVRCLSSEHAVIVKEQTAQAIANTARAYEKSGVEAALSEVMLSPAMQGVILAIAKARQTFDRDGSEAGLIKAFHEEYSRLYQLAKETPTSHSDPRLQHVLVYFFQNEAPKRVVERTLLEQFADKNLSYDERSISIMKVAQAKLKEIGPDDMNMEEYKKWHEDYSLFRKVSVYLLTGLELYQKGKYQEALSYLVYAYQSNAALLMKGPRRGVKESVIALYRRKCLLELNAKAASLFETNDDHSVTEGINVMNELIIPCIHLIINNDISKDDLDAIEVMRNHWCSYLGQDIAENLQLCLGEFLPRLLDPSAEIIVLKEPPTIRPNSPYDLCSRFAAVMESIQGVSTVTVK
USP17 block – inhibitors of human USP17 deubiquitinase; Ubiquitin carboxyl-terminal hydrolase 17-like protein 5 (Homo sapiens), A8MUK1; purified USP17, Ub-rhodamine cleavage fluorescence, 3 h; inhibition, % at 50 µM; 47,000 tested, 6.5% active; AID 1645855, 2021
OTUD3 inh – inhibitors of human OTUD3 deubiquitinase; OTU domain-containing protein 3 (Homo sapiens), Q5T2D3; purified OTUD3, Ub-rhodamine fluorescence, 2 h; inhibition, % at 25 µM; 47,000 tested, 0.7% active; AID 1645858, 2021
Of the large screens only hits and unclear results are named; the others gave an inactive call. Cut-off read from the data, not from the text of the source: active = inhibition above about 30%; inactive = the rest.

CCN1CCN(c2ccc(NC(=O)c3cccc(OC)c3)cn2)C1=O	none
O=C(CCCCn1c(=O)[nH]c2ccccc2c1=O)Nc1cccc(Cl)c1	USP17 block 79.7
CCN(CC)C(=O)Cn1cc(C(=O)C(=O)Nc2cccc(NC(C)=O)c2)c2ccccc21	none
Cc1cc2nccc(C3CCN(C(=O)COc4cccnc4)CC3)n2n1	none
Cc1ccc(NC(=O)Nc2ccc(C)n(CC(=O)Nc3ccc(C)cc3C)c2=O)cc1	USP30 block 74, USP28 block 53, USP17 block 79, OTUD3 inh 74
COc1ccccc1Oc1nc(-c2ccccc2)cc(C)c1S(C)(=O)=O	USP28 block 37
Cc1ccc(C(C(=O)NC2CCCCC2)N(C(=O)CCCC(=O)Nc2ccccn2)c2ccc3c(c2)OCCO3)cc1 (stereo unspecified)	USP30 block 38, USP17 block 48
Cc1ccc(NS(=O)(=O)c2cc(-c3[nH]ncc3C(=O)N3CCCCC3)oc2C)cc1	none
COc1c(O)cc(CC(=O)O)c(C(C)=O)c1O	USP30 block 33.8, USP28 block 78.7, USP17 block 81.0, OTUD3 inh 78.0
CCc1noc(-c2ccn3c(CC(=O)Nc4ccccc4C)nnc3c2)n1	none
Cn1cc(N2CCC3(CCN(Cc4cccc(C#N)c4)CC3)C2=O)cn1	none
COc1ccc(C(=O)CCC(=O)Nc2cc(F)ccc2F)cc1	none
CC(C)(C)c1nnc(CN2CCC(C3CCCCCN3C(=O)Nc3ccccc3)CC2)o1 (stereo unspecified)	none
O=C(Nc1cc(F)ccc1F)c1ccn(COc2ccc(F)c(Cl)c2)n1	USP30 block 70, USP17 block 46
Cn1nc(C(=O)Nc2cccc(F)c2)c(=O)c2ccccc21	USP30 block 37, USP17 block 45
COc1cccc(C(CNC(=O)c2ccc3c(c2)OCCO3)c2c[nH]c3ccccc23)c1OC (stereo unspecified)	none
COc1cc(NC(=O)Cn2c(=O)[nH]c3ccccc3c2=O)cc(OC)c1	USP30 block 73, USP17 block 53
CCOc1ccccc1NC(=O)COc1cc(OC)ccc1C(=O)c1ccccc1	USP28 block 56.3
CCCCOCCCNC(=O)c1ccccc1N1C(=O)N2CCc3c([nH]c4ccccc34)[C@@]2(C)C1=O	none
O=C(CCCc1c[nH]c2ccccc12)N1CCN(S(=O)(=O)c2ccc(F)cc2)CC1	USP30 block 41
O=C(OC(C(=O)c1ccccc1)c1ccccc1)c1cc2ccccc2cc1O (stereo unspecified)	none
COc1ccc(CCN2C[C@@]34CN(C(=O)NC5CCCC5)C[C@@H](C[C@@H]3S2(=O)=O)O4)cc1	none
COc1ccccc1-n1ccn2cc(-c3ccc(C)c(C)c3)nc2c1=O	USP17 block 31.2
CNc1nc2c(c(=O)n1C)CCN(S(=O)(=O)c1ccc(C(C)(C)C)cc1)C2	none
C[C@@H]1CCC2[C@](C)(CO)[C@@H](O)CC[C@]2(C)[C@@]12CCC1(COC(=O)C1)O2 (stereo partly specified)	none
CNC(=O)c1cc2c(nc1NCC1CC1)CCNCC2	none
CCC(C)N1CNc2c(c(=O)[nH]c(=O)n2Cc2ccco2)C1 (stereo unspecified)	USP30 block 39.1 (no result: USP17 block)
Cc1cccc(Cn2cc(S(=O)(=O)N3CCCCCC3)ccc2=O)c1	none
O=C(Nc1ccccc1F)c1ccc(N2CCCC2)nn1	none
CC(=O)Nc1ccc(C2(C(=O)NC3CCCC3)CCC2)cc1	none
Cc1ccc(C)c(NC(=O)CSc2nnc(-c3ccccn3)n2Cc2ccco2)c1	USP30 block 61.6, USP17 block 39.3
COC(=O)c1cc(NC(=O)/C=C/c2ccc(C(C)C)cc2)ccc1N1CCOCC1	none
O=C(Nc1ccc2c(c1)OCO2)c1cnc(N2CCOCC2)nc1	USP17 block 40
CCn1nc(C(=O)N2CCC(c3cc(=O)n4[nH]ccc4n3)CC2)cc1C	none
O=C(NCCc1nc2ccccc2n1CCCOc1ccccc1Cl)C1CCCCC1	USP30 block 79.1, USP17 block 82.7, OTUD3 inh 33.2
CCOc1ccc(-c2nc(C#N)c(N3CCN(C(=O)c4ccccc4C)CC3)o2)cc1	USP17 block 52
O=C(Cn1cc(-c2ccccc2)oc1=O)NCc1ccc(Cl)cc1	USP30 block 35, USP17 block 41
COc1cccc(CC(=O)N[C@@H](C)c2nc3cc(-c4ccc(F)cc4)ncn3n2)c1	none
CC(=O)c1ccc(N2CCN(C(=O)c3cc(Cl)c4c(c3)OCCO4)CC2)cc1	USP30 block 34.0, USP17 block 64.0
COc1ccc(CNC(=O)CN2C(=O)C3CCCC3=Nc3ccccc32)cc1 (stereo unspecified)	USP30 block 33
O=C(Cc1ccc(Cl)cc1)Nc1ccc2nn(-c3ccc(F)cc3)nc2c1	USP17 block 45 (no result: USP30 block, USP28 block)
c1csc(-c2nc(NC3CCCCC3)c3ccccc3n2)c1	none
COc1ccc(Cn2cc(S(=O)(=O)N3CCCC3)ccc2=O)cc1	none
Cc1ccc(-c2cc(C(=O)OC(C)C(=O)c3ccccc3)c3cccc(C)c3n2)cc1 (stereo unspecified)	none
CCn1cc(C(=O)NCc2ccc(Cl)cc2)c(=O)c2ccc(C)nc21	none
Cc1ccc(-n2ncc(C(=O)NCc3cccc(Cl)c3)c2C2CCNCC2)cc1Cl	USP30 block 44 (no result: USP17 block)
COC(=O)C1(Cc2ccc(O)cc2)OC(=O)C(O)=C1c1ccc(O)cc1 (stereo unspecified)	USP30 block 70, USP28 block 78, USP17 block 85, OTUD3 inh 78
Cc1ccc(NC(=O)CC2C(=O)N(Cc3ccccc3)c3nc4ccccc4n32)cc1 (stereo unspecified)	USP17 block 32
O[C@H]1[C@H](NCC2CCCC2)[C@@H](c2ccncc2)C[C@H]1O	none
Cn1c2ccc(F)cc2c2ncn(Cc3cccnc3)c(=O)c21	USP30 block 31
COc1ccc(-c2nc3ncccc3o2)cc1NC(=O)COc1ccccc1Cl	none
O=C(Nc1ccc(-n2cccc2)cc1)c1ccc(Cl)cc1	none
CCOc1ccccc1NC(=O)Cn1c(=O)n(CCC(=O)NC2CCCC2)c(=O)c2ccccc21	USP17 block 41.4
COc1ccc(CCNC(=O)CCCn2c(SCC(=O)NCc3ccco3)nc3ccccc3c2=O)cc1OC	USP30 block 41, USP17 block 33, OTUD3 inh 37
CCOc1ccccc1-c1noc(CN(Cc2ccccc2)S(=O)(=O)CC)n1	none
O=S(=O)(Nc1ccccc1Cc1ccccc1)c1ccc(F)cc1	USP30 block 38, USP17 block 36
c1csc(-c2nc(Nc3ccc4c(c3)CCC4)c3ccccc3n2)c1	USP17 block 71.3
CC(NC(=O)c1ccc(-c2nnc(-c3ccccc3)o2)cc1)c1ccc(S(C)(=O)=O)cc1 (stereo unspecified)	USP30 block 41, USP17 block 71, OTUD3 inh 36
CSCC[C@H](NC(=O)OC(C)(C)C)C(=O)N1CCC(C(=O)N[C@H](C)C(=O)Nc2ccc(F)cc2)CC1	none (no result: USP17 block)
Cc1ccc(C(=O)Nc2ccc3c(c2)C(=O)N(C)c2ccccc2O3)cc1C	USP28 block 55
COc1ccc(NC(=O)CCCCn2c(=O)c3ccccc3n(Cc3cccc([N+](=O)[O-])c3)c2=O)cc1	USP17 block 33
O=C(NC1CCCCC1)c1cc(-c2ccncc2)n(-c2ccccc2)n1	none
O=C(Nc1ccccc1)N1CCC2(CC1)COCCN(Cc1cccnc1)C2	none
COc1nn(C)cc1C(=O)N1CCC(C(=O)Nc2ccc(Br)cc2F)CC1	USP28 block 45
Cc1cccc(Cn2cc(C(=O)O)c3ccccc3c2=O)c1	none
Cc1nn(-c2nc3ccccc3[nH]2)c2c1C(c1ccsc1)CC(=O)N2 (stereo unspecified)	USP17 block 45.1
